This passage reports z-score and composite z-score results from PubChem BioAssay.

SMILES strings stand for the structures. Calls of active or inactive are those of the source. Unless noted, the rule behind the calls is not given here.

A short description of assay [1]: resazurin metabolic signal in HepG2 cells – cell-based, resazurin fluorescence, 24 h, PK04 Diversity Set, profiling panel (AID 1172). Note: test concentration not given here. Particulars: HepG2 viability, higher = more signal. For orientation: Resazurin is reduced to fluorescent resorufin, in cell work by metabolically active cells.
Assay [2] is described as follows: budding yeast growth changes without added modifier – OD600, strain BY4716, 24 h, basal condition, primary screen (AID 1173). Particulars: S. cerevisiae BY4716 growth, OD600, 24 h; higher = more signal, called active from +8 up or from −8 down.
Assay [3] is described as follows: viability profiling in MM1S myeloma cells – cell-based, resazurin fluorescence, basal, 24 h, PK04 Diversity Set, profiling panel (AID 1174).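 Note: MM1S multiple myeloma cell line; test concentration not given here.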 Particulars: higher = more signal, called active from +8 up or from −8 down.
The target of assay [4] is Dihydroorotate dehydrogenase (quinone), mitochondrial (Plasmodium falciparum (isolate 3D7)) (UniProt Q08210). Put plainly: inhibition of P. falciparum DHODH – biochemical, C-terminal His tag, absorbance 600 nm, primary screen (AID 1175).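 Note: recombinant parasite enzyme with a five histidine tag at its C terminus; test concentration not given here.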 Conditions: PfDHODH enzyme, DCIP absorbance 600 nm; higher = more signal, called active from +8 up or from −8 down.
Sequence of Dihydroorotate dehydrogenase (quinone), mitochondrial (Plasmodium falciparum (isolate 3D7)) (Q08210 whole entry, looked up): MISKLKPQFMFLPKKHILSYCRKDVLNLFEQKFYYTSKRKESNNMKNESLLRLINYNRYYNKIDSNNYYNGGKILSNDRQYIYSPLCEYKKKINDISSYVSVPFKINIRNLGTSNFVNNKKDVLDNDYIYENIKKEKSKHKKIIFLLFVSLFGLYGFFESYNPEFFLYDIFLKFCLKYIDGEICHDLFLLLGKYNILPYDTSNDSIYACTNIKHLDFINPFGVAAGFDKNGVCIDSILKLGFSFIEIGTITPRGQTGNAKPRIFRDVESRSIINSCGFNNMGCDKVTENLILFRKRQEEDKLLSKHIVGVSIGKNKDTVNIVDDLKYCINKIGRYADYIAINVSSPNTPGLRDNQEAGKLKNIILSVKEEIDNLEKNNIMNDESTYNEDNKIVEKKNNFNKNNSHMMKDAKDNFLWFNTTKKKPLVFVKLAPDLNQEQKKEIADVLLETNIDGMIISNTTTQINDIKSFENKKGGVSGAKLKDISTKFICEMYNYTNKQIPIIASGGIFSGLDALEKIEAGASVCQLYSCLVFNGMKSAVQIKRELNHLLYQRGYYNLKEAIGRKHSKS
The nature of assay [5]: inhibition of PAO1 biofilm formation – strain PAO1, LB-PBS medium, absorbance 600 nm, primary screen (AID 1176). Note: test concentration not given here. Particulars: P. aeruginosa PAO1 growth/biofilm, A600, 12 h; higher = more signal.
The nature of assay [6]: growth modulation of vineyard yeast isolate – strain RM11-1a, OD600, basal, 24 h, primary screen (AID 1177).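 Note: cultures grown under basal conditions with no added stressor; test concentration not given here.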 Conditions: S. cerevisiae RM11-1a growth, OD600, 24 h; higher = more signal, called active from +8 up or from −8 down.
A short description of assay [7]: growth of efflux-deficient E. coli DRC39 – strain DRC39, OD650, 24 h, E. coli filamentation inducers, primary screen (AID 1178).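 Note: growth measured as culture turbidity by optical density at 650 nm; test concentration not given here.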 Conditions: E. coli DRC39 acrAB, higher = more signal, called active from +8 up or from −8 down.
A short description of assay [8]: growth of efflux-deficient E. coli DRC39 – strain DRC39, OD650, 48 h, E. coli filamentation inducers, primary screen (AID 1179).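 Note: screen aims at cell division blockers that make cells filament.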 Particulars: E. coli DRC39 delta-acrAB growth, higher = more signal, called active from +8 up or from −8 down.
A short description of assay [9]: viability profiling in RPMI8226 myeloma cells – cell-based, resazurin fluorescence, basal, 24 h, PK04 Diversity Set, profiling panel (AID 1180).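 Note: RPMI8826 multiple myeloma cell line at 5000 cells per well; test concentration not given here.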 Conditions: higher = more signal.
The target of assay [10] is E3 ubiquitin-protein ligase XIAP (Homo sapiens) (UniProt P98170). Put plainly: small molecules binding XIAP protein – biophysical, small-molecule microarray, fluorescence 635 nm, primary screen (AID 1181).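 Note: score merges 667 nm emission and signal to noise over triplicate slides.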 Conditions: higher = more signal.
Sequence of E3 ubiquitin-protein ligase XIAP (Homo sapiens) (P98170 whole entry, looked up): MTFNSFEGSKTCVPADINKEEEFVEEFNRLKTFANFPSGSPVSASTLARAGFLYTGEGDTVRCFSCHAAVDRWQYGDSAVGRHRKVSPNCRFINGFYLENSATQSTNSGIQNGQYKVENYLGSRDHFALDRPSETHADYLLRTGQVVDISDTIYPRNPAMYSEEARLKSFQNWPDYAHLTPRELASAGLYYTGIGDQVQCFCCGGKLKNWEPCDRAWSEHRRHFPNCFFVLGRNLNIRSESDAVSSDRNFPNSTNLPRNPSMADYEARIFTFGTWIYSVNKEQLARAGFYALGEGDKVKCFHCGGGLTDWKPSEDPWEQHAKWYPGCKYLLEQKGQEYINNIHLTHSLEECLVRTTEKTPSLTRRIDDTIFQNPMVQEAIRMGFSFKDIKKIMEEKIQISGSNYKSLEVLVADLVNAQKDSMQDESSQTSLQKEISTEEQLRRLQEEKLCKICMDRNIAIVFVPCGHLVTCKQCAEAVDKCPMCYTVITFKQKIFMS

For the molecule `CCCCC(=C=CC[C@@H](O)c1ccc(OCCO)cc1)C[C@@H](O)COCc1ccccc1`, the z-score in [1] was 0.931; in [2], -5.91 (inactive); in assay [3] it was -0.301 (inactive); in [5], 0.637 (inactive); in assay [6], -3.31 (inactive); in [7] it was 1.9 (inactive). Also, the z-score in assay [8] is 1.55 (inactive); in assay [9], -0.342. Besides, the composite z-score in assay [4] is -2.29 (inactive); in assay [10] it was 0.124.

As for `CCOC(=O)C[C@H]1[C@H](OC(=O)Cc2ccc3c(c2)OCO3)[C@@H](NC(=O)C2CCCCC2)c2cc(OCCCO)ccc2N1C(=O)c1ccc2ccccc2n1`, the z-score was 0.306 in [1]; -1.65 (inactive) in assay [2]; 0.773 (inactive) in [3]; -1.93 (inactive) in [5]; 0.133 (inactive) in [6]; 0.777 (inactive) in assay [7]. Moreover, the z-score was 0.259 (inactive) in [8] and -0.338 in assay [9]. Moreover, the composite z-score in [4] was -3.08 (inactive); in [10], 0.302.

As for `CC(C)CNC(=O)[C@@]1(c2ccc([N+](=O)[O-])cc2)CC(=O)N(C2CCCCC2)[C@@H]1c1ccc(CO)cc1I`, the z-score in assay [1] is 0.201; in [2], -0.871 (inactive); in assay [3], -0.0126 (inactive); in assay [5], 0.304 (inactive); in assay [6], -0.294 (inactive); in assay [7], 0.175 (inactive). In addition, the z-score in assay [8] is -0.683 (inactive); in assay [9] it was 0.447. The composite z-score in assay [4] was 0.797 (inactive); in [10], 0.169.

Take `C=CC[C@@H](OC(=O)Nc1ccc(OC)cc1)c1ccc(OCCO)cc1`: the z-score in assay [1] is -0.197; in [2], -3.85 (inactive); in assay [3], -0.561 (inactive); in [5], 0.438 (inactive); in [6], -0.373 (inactive); in assay [7], 0.411 (inactive). For the same molecule, the z-score in assay [8] is -0.103 (inactive); in assay [9] it was -0.365. Also, the composite z-score in [4] is 0.251 (inactive); in assay [10], 0.206.

With `C=CC[C@@]12N=C(c3ccc(OCCCO)cc3)O[C@@H]1c1ccccc1N(CCS(=O)(=O)c1ccccc1)C2=O`, the z-score in [1] is 0.653; in assay [2], 0.0618 (inactive); in assay [3] it was -1.97 (inactive); in assay [5], -0.251 (inactive); in [6], 0.379 (inactive); in [7], 0.907 (inactive). Further, the z-score in assay [8] is 1.6 (inactive); in assay [9], -1.07. In addition, the composite z-score in assay [4] is 0.0628 (inactive); in assay [10] it was 0.0303.

For `COCCOC(=O)N1C(=O)[C@@]2(c3cc(C#CCC(C(=O)OC)C(=O)OC)ccc31)[C@H](c1ccc(OCCO)cc1)N1[C@H](c3ccccc3)[C@H](c3ccccc3)OC(=O)[C@H]1[C@@H]2C(=O)N1CCN(c2ncccn2)CC1`, the z-score in [1] is 1.27; in assay [2] it was 0.588 (inactive); in assay [3], -0.199 (inactive); in assay [5], 2.06 (inactive); in assay [6], 1.82 (inactive); in assay [7] it was 0.362 (inactive). The z-score in assay [8] is -0.108 (inactive); in assay [9] it was 0.262. Besides, the composite z-score in assay [4] is 1.35 (inactive); in [10], -0.22.

Consider `Cc1c(NC(=O)/C(C#N)=C/C=C/c2ccc(N(C)C)cc2)c(=O)n(-c2ccccc2)n1C`, for which the z-score in assay [1] was 0.29; in assay [2], -0.312 (inactive); in [3], 0.514 (inactive); in assay [5] it was -0.103 (inactive); in [6], -0.246 (inactive); in [7] it was 1.78 (inactive). The z-score in assay [8] is -0.202 (inactive); in assay [9] it was 1.08. The composite z-score in assay [4] is -0.186 (inactive); in [10], 0.0899.

Consider `Cc1ccc(F)cc1S(=O)(=O)N[C@@H]1CCN(Cc2ccc(OC(C)C)cc2)C1`, for which the z-score in assay [1] was -0.917; in assay [2], -8.98 (active); in assay [3], -2.09 (inactive); in assay [5], -0.225 (inactive); in assay [6], 0.652 (inactive); in [7] it was -20 (active). Further, the z-score was -19.8 (active) in assay [8] and -0.945 in assay [9]. Further, the composite z-score in assay [4] is -0.0588 (inactive); in assay [10], -0.0794.

Regarding `COCCCNC(=O)[C@]1(CCC(=O)OC(C)(C)C)N=C(c2ccc(OCCCO)cc2)O[C@@H]1c1ccccc1`, the z-score in assay [1] was -0.402; in assay [2], 0.397 (inactive); in assay [3], -0.121 (inactive); in assay [5] it was 0.413 (inactive); in assay [6], 0.0279 (inactive); in assay [7], -0.286 (inactive). In addition, the results for the z-score in assay [8] and in assay [9] were -0.0848 (inactive) and -0.354, respectively. Also, the composite z-score in assay [4] was 0.152 (inactive); in assay [10] it was 0.081.

`COc1ccc(NC(=O)O[C@H]2[C@H](OC(=O)Nc3ccc4c(c3)OCO4)[C@@H](OC(=O)Nc3ccc4c(c3)OCO4)[C@@H](OC)O[C@@H]2CO)cc1`: the z-score in assay [1] was -0.315; in assay [2] it was 1.96 (inactive); in [3] it was -0.844 (inactive); in assay [5], 2.33 (inactive); in [6], 1.56 (inactive); in assay [7], 1.13 (inactive). In addition, the z-score in assay [8] was 0.0559 (inactive); in assay [9], -0.85. Besides, the figures for the composite z-score in assay [4] and in [10] were -0.445 (inactive) and -0.102, respectively.

For the molecule `COC(=O)C[C@H]1O[C@]2(C(=O)N(C)c3ccccc32)[C@@H](C)[C@@H]1[Si](C)(C)c1ccc(C)cc1`, the z-score was -0.501 in [1]; -2.64 (inactive) in [2]; 1.47 (inactive) in assay [3]; -0.884 (inactive) in assay [5]; 0.155 (inactive) in assay [6]; 1.37 (inactive) in [7]. Further, the z-score in assay [8] is -0.466 (inactive); in assay [9] it was 0.789. The composite z-score was 0.0559 (inactive) in assay [4] and -0.0172 in [10].

Turning to `COCCOC(=O)N1C(=O)[C@@]2(c3ccccc31)[C@H](c1ccc(OCCO)cc1)N1[C@H](c3ccccc3)[C@H](c3ccccc3)OC(=O)[C@H]1[C@@H]2C(=O)Nc1nc2ccccc2s1`, the z-score was 0.269 in assay [1]; 1.29 (inactive) in assay [2]; -0.657 (inactive) in assay [3]; 2 (inactive) in assay [5]; 1.11 (inactive) in [6]; -0.176 (inactive) in assay [7]. Moreover, the figures for the z-score in assay [8] and in [9] were -0.524 (inactive) and 0.0486, respectively. For the same molecule, the composite z-score was -0.383 (inactive) in [4] and 0.259 in assay [10].
